Source: PubChem
14-3-3 PPI = modulators of human 14-3-3 gamma - Raf peptide interaction; inhibition, % at 40 µM; P61981; FP, 14-3-3gamma / TMR-pS259-Raf peptide binding; hit rate 0.19% among 160,000; in the data active means inhibition above about 30%;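 further: 0% = protein plus tracer without compound and 100% = blank with tracer alone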
Target sequence (P61981 whole entry, looked up): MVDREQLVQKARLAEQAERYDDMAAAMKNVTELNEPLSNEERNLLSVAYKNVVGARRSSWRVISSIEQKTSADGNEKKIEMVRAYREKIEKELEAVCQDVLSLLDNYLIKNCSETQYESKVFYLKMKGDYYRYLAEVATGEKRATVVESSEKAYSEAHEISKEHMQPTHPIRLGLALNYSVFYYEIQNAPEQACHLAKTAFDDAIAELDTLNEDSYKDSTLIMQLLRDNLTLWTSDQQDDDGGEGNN
Active calls of the source: *. The sample as a whole holds a higher share of hits than the screen did.

How did O=C(COc1ccc([N+](=O)[O-])cc1)Nc1ccccn1 do in these assays?
14-3-3 PPI: -12.9

What do the screens show for `Cc1cc(C)cc(N(C(=O)Cn2nnc3ccccc32)C(C(=O)NCc2ccco2)c2ccncc2)c1` (stereo not drawn)?
14-3-3 PPI: -9.1

What do the screens show for `COc1ccc(-c2nc(CSCC(=O)NCC3CCCO3)c(C)o2)cc1OC` (stereo not drawn)?
14-3-3 PPI: -3.4

Results for CC(C)(C)n1cnc2cc(NCc3ccccn3)ccc21 ?
14-3-3 PPI: 31.6*

Results for CCOC(=O)c1c(NC(=O)CCN2CC(C)OC(C)C2)sc2c1CCC2 (stereo not drawn) ?
14-3-3 PPI: -9.6

Results for COc1ccc(C(=O)NC2CCN(S(=O)(=O)Cc3ccccc3)CC2)c(OC)c1 ?
14-3-3 PPI: -3.7

How did COc1ccc(Nc2nnc(-c3cc4ccc(O)cc4oc3=O)s2)cc1OC do in these assays?
14-3-3 PPI: -7.3

How did Cc1ccc2cc3cc(C(=O)N4CC(C)CC(C)C4)oc3nc2c1 (stereo not drawn) do in these assays?
14-3-3 PPI: -3.8

What do the screens show for `Cc1cc(O)c(C=Nc2ccc(C(=O)O)cc2)c(C)c1Cl`?
14-3-3 PPI: 3.2

What do the screens show for `Cc1cc(=O)oc2c(CN3CCCCC3)c(O)c(Cl)cc12`?
14-3-3 PPI: -7.0

What do the screens show for `O=C(NC1CCCC1)C1CCCN(c2nc3ccccc3o2)C1` (stereo not drawn)?
14-3-3 PPI: 2.4

How did O=C1c2ccccc2C(=O)c2cc(O)ccc21 do in these assays?
14-3-3 PPI: -16.6

What do the screens show for `COc1cccc(CNc2cccc3cccnc23)c1O`?
14-3-3 PPI: -12.8

How did CCCC12CN3CC(C)(CN(C1)C31C(=O)Nc3ccccc31)C2=O (stereo not drawn) do in these assays?
14-3-3 PPI: 2.0

Results for COCCCNC(=O)CN1C(=O)c2ccccc2C1=O ?
14-3-3 PPI: -1.6

Results for COc1ccc(-n2c(=O)[nH]cc(C(=O)Nc3ccc4c(c3)OCCO4)c2=O)cc1 ?
14-3-3 PPI: -10.5

What do the screens show for `COC(=O)c1cc(NS(=O)(=O)c2cnc[nH]2)cc(C(=O)OC)c1`?
14-3-3 PPI: -1.8

Results for CC1=NN(C(=O)c2ccc(Cl)cc2)C(C)(C)C1 ?
14-3-3 PPI: 49.1*

What do the screens show for `CC(C)CN1C(=O)C2C3CC4C5(C)CCCC(C)(C(=O)O)C5CCC4(C=C3C(C)C)C2C1=O` (stereo not drawn)?
14-3-3 PPI: 5.8

Results for Cc1ccc(-n2c(=O)[nH]cc(C(=O)Nc3ccc4c(c3)OCCO4)c2=O)cc1 ?
14-3-3 PPI: -2.3

How did COc1ccccc1NC(=O)c1ccccc1F do in these assays?
14-3-3 PPI: -0.1

Results for N#CCSc1nc2ccccc2c(=O)n1CCC(=O)N1CCCCC1 ?
14-3-3 PPI: -6.9

How did CC(C(=O)NC1CCCCC1)N1C(=O)c2ccccc2C1=O (stereo not drawn) do in these assays?
14-3-3 PPI: -4.5

How did CCOc1ccc(C=Nc2cc([N+](=O)[O-])ccc2C)c(O)c1 do in these assays?
14-3-3 PPI: active

What do the screens show for `O=C(Nc1cccc(C(F)(F)F)c1)c1ccc(Br)c([N+](=O)[O-])c1`?
14-3-3 PPI: 73.4*

What do the screens show for `O=c1oc2ccccc2cc1C1=NN(c2ccccc2)C(c2ccccc2)C1` (stereo not drawn)?
14-3-3 PPI: 53.9*

How did CCSc1nnc2c(n1)OC(c1cccc(C)n1)Nc1ccccc1-2 (stereo not drawn) do in these assays?
14-3-3 PPI: 1.8

What do the screens show for `NS(=O)(=O)c1ccc(NC(=O)Nc2cccc(Cl)c2)cc1`?
14-3-3 PPI: -1.3

Results for CCc1ccc(S(=O)(=O)N=C2C=C(Nc3ccc(C(=O)OC)cc3)C(=O)c3ccccc32)cc1 ?
14-3-3 PPI: 32.5*

How did Nc1ccc2c3c(cccc13)C(=O)N(c1ccccc1)C2=O do in these assays?
14-3-3 PPI: 86.8*

How did CCOC(=O)c1cc2c(=O)n3ccccc3nc2n(C(C)C)c1=NC(=O)c1ccccc1C do in these assays?
14-3-3 PPI: -33.5

What do the screens show for `CCCSc1nnc2c(n1)OC1(CCCC1)Nc1ccc(Br)cc1-2`?
14-3-3 PPI: -57.7

What do the screens show for `COC(=O)C(C(=O)OC)c1cc(Br)c2noc3c2c1C(=O)c1ccccc1-3`?
14-3-3 PPI: -57.3

Results for CC(N)C(=O)N1CCOCCOCCN(C(=O)C(C)N)CCOCCOCC1 (stereo not drawn) ?
14-3-3 PPI: active

What do the screens show for `CCCSc1nnc2c(n1)OC(C=Cc1ccco1)Nc1ccc(Br)cc1-2` (stereo not drawn)?
14-3-3 PPI: 58.3*

How did CC1=C(C(=O)Nc2ccccc2)C(c2ccc([N+](=O)[O-])cc2)NC(=S)N1 (stereo not drawn) do in these assays?
14-3-3 PPI: 3.5

Results for COc1ccc(C2=NN(c3ccccc3)C(c3ccc(OC)cc3)C2)cc1 (stereo not drawn) ?
14-3-3 PPI: -33.7

How did O=C(Oc1ccc(C2CCCCC2)cc1)c1ccccc1F do in these assays?
14-3-3 PPI: 31.3*

How did Cc1ccc(C(C)C)c(OCC(=O)Nc2ccc(C)c(C)c2)c1 do in these assays?
14-3-3 PPI: -11.4

What do the screens show for `COC(=O)CC1SC(=O)NC1=Nc1ccc(O)cc1` (stereo not drawn)?
14-3-3 PPI: -6.5

Results for CN(CCCNC(=O)c1ccc2c(c1)[nH]c(=S)n1c3ccccc3nc21)Cc1ccccc1 ?
14-3-3 PPI: -106.4

What do the screens show for `CCOc1ccccc1-n1c(SCC(N)=O)nnc1-c1cccnc1`?
14-3-3 PPI: 1.8

How did CCN(CC)Cc1c(O)c(Cl)cc2c(C)cc(=O)oc12 do in these assays?
14-3-3 PPI: 63.4*

Results for Cc1ccc2nc(-c3cccc([N+](=O)[O-])c3)oc(=O)c2c1 ?
14-3-3 PPI: -4.3

Results for CN1c2ccccc2C(C)(C)C12C=Nc1c(ccc3ccccc13)O2 (stereo not drawn) ?
14-3-3 PPI: 83.9*

What do the screens show for `Cc1c(C(=O)Nc2cccc(C(F)(F)F)c2)cccc1[N+](=O)[O-]`?
14-3-3 PPI: -2.7

Results for O=C(Nc1ccccc1)N(Cc1cccnc1)Cc1ccccc1Cl ?
14-3-3 PPI: -2.5

Results for COc1ccc([N+](=O)[O-])cc1C1Oc2nc(SC)nnc2-c2ccccc2N1C(C)=O (stereo not drawn) ?
14-3-3 PPI: 0.1

What do the screens show for `CC1=C(C(=O)OCCc2ccccc2)C(c2coc3ccccc3c2=O)C2=C(CC(c3cccs3)CC2=O)N1` (stereo not drawn)?
14-3-3 PPI: 4.7

How did O=C(Cn1cc2c(n1)CCCC2)NCc1ccccn1 do in these assays?
14-3-3 PPI: 66.6*

Results for CCCSc1nnc2c(n1)OC(c1cc3c(cc1Cl)OCO3)Nc1ccccc1-2 (stereo not drawn) ?
14-3-3 PPI: -49.5

How did Cn1cnc2cc(NCc3ccccn3)ccc21 do in these assays?
14-3-3 PPI: 3.1

What do the screens show for `O=C1CCCC2=C1C(c1ccc(OCc3ccc(C(=O)O)cc3)c(Br)c1)C1=C(CCCC1=O)O2`?
14-3-3 PPI: -13.9

What do the screens show for `C=CCSc1nnc2c(n1)OC(c1cccnc1)Nc1ccccc1-2` (stereo not drawn)?
14-3-3 PPI: -17.2

Results for Nc1nc(SCC(=O)NCCCO)nc2sc3c(c12)CCCC3 ?
14-3-3 PPI: -6.8
